The nature of test [1]: BSK_BT_PBMCCytotoxicity: PBMC Cytotoxicity Assessment in the BioMAP Diversity Plus: BT Assay (AID 2284225).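 Further: PBMC viability measured by Alamar Blue dye reduction fluorescence.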 Conditions: primary human B cells with PBMC. In outline: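 75,000 cells/well; cpd 1 h → SEB + TSST-1 (20 ng/mL final each) → 90 h → Alamar Blue 6 h → fluor. 546/580 nm. DMSO = neg. control/baseline.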
Read-out in test [2]: Secreted IgG (sIgG), gene 3500
Put plainly: BSK_BT_sIgG: BioMAP Diversity Plus: BT Assay for Secreted IgG (sIgG) Biomarker Activity (AID 2284226). To be noted: primary human B cells with PBMC. In outline:
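Secreted IgG from a human primary B cell–PBMC co-culture was measured by ELISA 24 hours after dosing, with DMSO defining baseline activity.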

Test [3] can be described thus: TAMU_PeakParms_SingleDonor1434_Chronotropy: Texas A&M University (TAMU) 1.5-hr Human Induced Pluripotent Stem Cell (iPSC)-derived Cardiomyocytes Calcium (Ca+2) Flux Assay for Cardiotoxicity: Chronotropy (changes in peak frequency) (AID 2284217). To be noted: actives raise or lower the signal. In outline:
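Beat rate, as mean Ca2+-flux peak frequency, was read from donor 1434 iPSC cardiomyocytes 90 min after exposure to 0.2–100 uM test chemical (0.5% DMSO). Wells that stopped beating were excluded; EC05 from bidirectional DMSO-referenced fitting.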

Test [4] in a line: UKN2_HCS_IMR90_neural_migration: University of Konstanz (UKN) Leist Lab Neural Crest Cell Migration Assay in human induced IMR90 Pluripotent Stem Cells (UKN2) (AID 2284204). To be noted: actives raise or lower the signal. The essentials:
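iPSC-derived IMR90 neural crest cells on PLO/laminin/fibronectin were seeded around silicone stoppers; after stopper removal, migration in N2-S medium with EGF and FGF ran 24 h before 24 h chemical exposure. Calcein-AM/Hoechst high-content imaging; bidirectional fit versus DMSO.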

Test [5] in a line: IUF_NPC1b_proliferation_BrdU_72hr: Leibniz Research Institute for Environmental Medicine (IUF) 72-hour Neural Progenitor Cell Bromodeoxyuridine (BrdU) Proliferation Assay (NPC1b) (AID 2284207). In outline:
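hNPC spheres (primary, GW 16-19 fetal cortex), single sphere/well, EGF+FGF medium; 72 h compound, no renewal; BrdU pulse last 16 h; luminescent ELISA; activity vs DMSO baseline; growth-factor withdrawal as positive control.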

Test [6] can be described thus: IUF_NPC1a_proliferation_area_72hr: Leibniz Research Institute for Environmental Medicine (IUF) 72-hour Neural Progenitor Cell Proliferation Area Assay (NPC1a) (AID 2284208). The essentials:
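Spheres of 0.3 mm are plated singly in growth-factor medium and exposed from day 0. After three days at 37C and 5% CO2, sphere area is measured by phase contrast imaging, with activity referenced to DMSO.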

Test [7] in a line: IUF_NPC1_viability_72hr: Viability Assessment at 72 hours in the Leibniz Research Institute for Environmental Medicine (IUF) Neural Progenitor Cell Proliferation Assay (NPC1) (AID 2284209). In outline: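 Each well receives one 0.3 mm progenitor sphere from fetal brain cortex; test chemical is added at plating and left three days. Viability comes from alamar blue fluorescence, multiplexed with LDH and BrdU readouts in the same well.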

A short description of test [8]: CCTE_Mundy_HCI_Cortical_Synap_Neur_Matur_NeuriteSpotCountPerNeuriteLength: CCTE's Synaptogenesis and Neurite Maturation Assay in rat cortical cells for Neurite Spot Count per Neurite Length, Mundy Lab (AID 2284210). The essentials: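 Rat primary cortical cultures, glia arrested with AraC at DIV 5, were dosed with media change at DIV 7 and fixed at DIV 12. Synaptophysin puncta per MAP2-labelled neurite length were quantified by high-content imaging versus DMSO.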

Test [9] is described as follows: CCTE_Mundy_HCI_Cortical_Synap_Neur_Matur_BPCount: CCTE's Synaptogenesis and Neurite Maturation Assay in rat cortical cells for Branch Point Count, Mundy Lab (AID 2284211). In outline: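 Branch point number is quantified by automated imaging of fluorescently labelled neurites and synapses in rat primary cortical neurons exposed from DIV 7 to DIV 12. Activity is analysed relative to DMSO negative control.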

Test [10] can be described thus: CCTE_Mundy_HCI_Cortical_NOG_NeuriteCount: CCTE's Neurite Outgrowth Assay in rat cortical cells for Neurite Count, Mundy Lab (AID 2284212).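 Further: cells fixed about two days after chemical exposure began.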 In outline: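 Neurite number per cell from high-content imaging of betaIII-tubulin immunostaining, with Hoechst nuclear counterstain.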
The nature of test [11]: CCTE_Mundy_HCI_Cortical_NOG_NeuriteLength: CCTE's Neurite Outgrowth Assay in rat cortical cells for Neurite Length, Mundy Lab (AID 2284213).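 On AC50: neurites imaged about 48 to 50 h after chemical exposure began.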 In outline:
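Neurite length was read by high-content imaging of βIII-tubulin-labelled neurites in rat primary cortical cultures. Activity was fitted relative to DMSO.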

Test [12] is described as follows: CCTE_Mundy_HCI_Cortical_Synap_Neur_Matur_NeuriteLength: CCTE's Synaptogenesis and Neurite Maturation Assay in rat cortical cells for Neurite Length, Mundy Lab (AID 2284214). In outline:
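Neurite length in rat primary cortical cultures is imaged after MAP2, synaptophysin and Hoechst staining. Dosing starts DIV 7, ending DIV 12; DMSO serves as negative control and baseline.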

A short description of test [13]: CCTE_Mundy_HCI_Cortical_Synap_Neur_Matur_NeuriteSpotCountPerNeuron: CCTE's Synaptogenesis and Neurite Maturation Assay in rat cortical cells for Neurite Spot Count per Neuron Count, Mundy Lab (AID 2284215). The essentials:
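Rat cortical primary cultures; AraC DIV 5 to arrest glia; dosing + media change DIV 7; fixed DIV 12. Anti-MAP2/anti-synaptophysin, Hoechst nuclei; HCI puncta count per neuron, positive fitting direction vs DMSO.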

Test [14] can be described thus: CCTE_Mundy_HCI_Cortical_Synap_Neur_Matur_SynapseCount: CCTE's Synaptogenesis and Neurite Maturation Assay in rat cortical cells for Synapse Count, Mundy Lab (AID 2284218). The essentials: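 Synapse count per neuron is measured in rat cortical neurons exposed to chemicals between DIV 7 and DIV 12, with glial growth arrested by AraC at DIV 5. Synaptophysin and MAP2 staining is imaged automatically; activity is fitted relative to DMSO.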

Test [15] in a line: CCTE_Mundy_HCI_Cortical_Synap_Neur_Matur_NeuriteCount: CCTE's Synaptogenesis and Neurite Maturation Assay in rat cortical cells for Neurite Count, Mundy Lab (AID 2284222).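 On outcome: exposure from day 7 to day 12 in vitro with readout at day 12.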 In outline:
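Rat cortical neurons, 96-well; AraC DIV 5; chemical + media change DIV 7; end DIV 12. Fix PFA/Hoechst, anti-MAP2 + anti-synaptophysin IF. HCI neurite count vs DMSO baseline.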

The nature of test [16]: CCTE_Mundy_HCI_Cortical_Synap_Neur_Matur_CellBodySpotCount: CCTE's Synaptogenesis and Neurite Maturation Assay in rat cortical cells for Cell Body Spot Count, Mundy Lab (AID 2284223). In outline:
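Rat cortical neurons; AraC @ DIV 5; dose + media change DIV 7; fix DIV 12; anti-MAP2/anti-synaptophysin IF, Hoechst; HCI count of soma synaptophysin puncta/neuron; DMSO = negative control.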

Test [17] is described as follows: CCTE_Mundy_HCI_hN2_NOG_NeuriteCount: CCTE's Neurite Outgrowth Assay in human hN2 cells for Neurite Count, Mundy Lab (AID 2284219; active means hit-call score of the fitted dose curve at least 0.9, where 1 is the maximum). The essentials:
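In this morphology assay, hNP1-derived neurons received test chemical 2 h post-plating and were fixed two days later in warm paraformaldehyde/sucrose containing Hoechst 33342. Neurites, labelled by rabbit anti-βIII-tubulin (1:800) and Alexa Fluor-488 (1:500), were counted automatically.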

The nature of test [18]: CCTE_Mundy_HCI_hN2_NOG_NeuriteLength: CCTE's Neurite Outgrowth Assay in human hN2 cells for Neurite Length, Mundy Lab (AID 2284220; active means hit-call score of the fitted dose curve at least 0.9, where 1 is the maximum). The essentials: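 Using βIII-tubulin immunofluorescence and Hoechst nuclear counterstain, this component quantifies neurite length in hNP1-derived neurons.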
A short description of test [19]: CCTE_Mundy_HCI_hN2_NOG_NeuronCount: CCTE's Neurite Outgrowth Assay in human hN2 cells for Neuron Count, Mundy Lab (AID 2284221; active means hit-call score of the fitted dose curve at least 0.9, where 1 is the maximum). The essentials: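 Read-out is the number of betaIII-tubulin-positive neurons imaged by automated high-content analysis, with DMSO as negative control.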
Test [20] in a line: CCTE_Mundy_HCI_hNP1_Pro_ResponderAvgInten: CCTE's Proliferation Assay in human neuroprogenitor cells, Mundy Lab (AID 2284224; active means hit-call score of the fitted dose curve at least 0.9, where 1 is the maximum;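 further: human neural progenitor cells hNP1 derived from WA09 embryonic stem cells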). The essentials: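 Human neuroprogenitors (hNP1, WA09 lineage) receive test chemical after 40 to 44 hours of attachment. A four-hour BrdU pulse begins twenty hours later, followed by fixation and high content imaging; signal is referenced to DMSO controls.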

Results filed as inconclusive are left out. Where a structure was tested more than once in an assay, its records may differ in their call. Active and inactive are the calls of the source. How the source made its calls, unless noted: active means hit-call score of the fitted dose curve at least 0.9, where 1 is the maximum; inactive means score below 0.9.

On to `Sc1ccccc1`, for which the result in test [1] and in test [2] was inactive.
Take `c1cc2ccc3cccc4ccc(c1)c2c34`: the AC50 (in general, the concentration at which the activity in the assay is half-maximal) in test [3] is 50 µM (active).
Turning to `O=C(O)C(F)(F)C(F)(F)C(F)(F)C(F)(F)C(F)(F)F`, the outcome in test [1] and in test [2] was inactive.
On to `Oc1c(Cl)c(Cl)c(Cl)c(Cl)c1Cl`, for which the outcome in [1] was inactive. Moreover, the AC50 in test [2] was 27 µM (active).
Regarding `O=C(O)C(F)(F)C(F)(F)C(F)(F)C(F)(F)C(F)(F)C(F)(F)C(F)(F)C(F)(F)C(F)(F)F`, in test [1], the AC50 is 5.95 µM (active) and the outcome was inactive. In addition, the outcome in test [2] was inactive.
On to `O=S(=O)(O)C(F)(F)C(F)(F)C(F)(F)C(F)(F)F`, for which the compound was called inactive in [4], in test [5], in test [6], in test [7], in test [8] and in test [9]. For the same compound, the outcome in test [10], in test [11], in test [12], in test [13], in test [14] and in test [15] was inactive. In addition, the compound was classed as inactive in test [16], in test [1] and in test [2].
For `O=C(O)C(F)(F)C(F)(F)C(F)(F)C(F)(F)C(F)(F)C(F)(F)C(F)(F)C(F)(F)F`, the outcome in test [1] and in test [2] was inactive.
`ClC1=C(Cl)[C@]2(Cl)[C@@H]3[C@@H](Cl)[C@H]4O[C@H]4[C@@H]3C1(Cl)C2(Cl)Cl`: the result in test [8] and in [15] was inactive. The AC50 in [9] is 3.36 µM (active); in test [10] it was 16.6 µM (active); in [11], 16 µM (active); in test [12], 4.05 µM (active); in [13], 8.58 µM (active); in test [14], 9.03 µM (active). For the same compound, the AC50 in test [17] was 13.2 µM (active); in test [18], 13.1 µM (active); in [19] it was 5.59 µM (active); in test [16], 9.92 µM (active); in test [20], 15.8 µM (active).
As to `CO/C=C(/C(=O)OC)c1ccccc1COc1cccc(C(F)(F)F)n1`, the outcome in test [4] and in test [5] was inactive. Moreover, the AC50 was 12.6 µM (active) in test [6]; 25.3 µM (active) in test [7]; 1.09 µM (active) in [8]; 1.16 µM (active) in [9]; 1.55 µM (active) in [10]; 1.43 µM (active) in test [11]. Besides, the AC50 in test [12] was 0.731 µM (active); in [13], 0.688 µM (active); in [14] it was 0.871 µM (active); in [15], 1.46 µM (active); in test [16] it was 1.16 µM (active); in test [20], 86.9 µM (active).
For `C=CC(N)=O`, the result in test [5], in test [6], in test [7], in [8], in test [9] and in test [10] was inactive. For the same compound, the compound was called inactive in [11], in test [12], in [13], in test [3], in [14] and in test [17]. The outcome in [18], in test [19], in test [15] and in test [16] was inactive.

These data come from PubChem BioAssay (EPA / NIEHS).
